Experiments:
Experiment in all cases: DAPPL (digital affinity profiling via proximity ligation, sequencing); 10 mM Tris-HCl pH 7.5, 50 mM NaCl, 1 mM DTT, 4% glycerol, room temperature, 30 min; GST-TFs on glutathione beads, 16-mer random dsDNA library, 0.1% formaldehyde crosslink after washing; high values mean tight binding
FEV = target: T1, FEV (Homo sapiens, UniProt Q99581 1-238); conditions: protein: recombinant; tags: N-terminal GST; dsDNA, one strand shown
T1 sequence: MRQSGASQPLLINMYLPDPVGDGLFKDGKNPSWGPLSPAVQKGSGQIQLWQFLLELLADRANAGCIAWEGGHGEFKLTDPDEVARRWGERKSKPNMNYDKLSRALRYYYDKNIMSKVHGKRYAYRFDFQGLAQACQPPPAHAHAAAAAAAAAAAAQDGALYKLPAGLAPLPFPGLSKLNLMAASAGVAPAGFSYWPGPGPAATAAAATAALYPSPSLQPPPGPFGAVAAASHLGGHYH
Summary of the method: (§1)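 After expression in yeast as GST fusions, human transcription factors were bound to glutathione beads, DNA-barcoded and mixed with a tag-only sample. The pools were incubated with 200 nmole of a 16-mer random double-stranded DNA library in Tris/NaCl/DTT/glycerol buffer (30 min, room temperature), washed and crosslinked with 0.1% formaldehyde. Proximity ligation with BsaI/T4 ligase ran for 1 h at 37 °C, before PCR amplification and sequencing on an Illumina NextSeq500. Binding signal is a hexamer's read frequency for a factor divided by its frequency for the tag-only sample.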

ETV5 = ETV5 (Homo sapiens, UniProt P41161 1-510); conditions: protein: recombinant; tags: N-terminal GST; dsDNA, one strand shown
Summary of the method: as §1

HSF1 = HSF1 (Homo sapiens, UniProt Q00613 1-529); conditions: protein: recombinant; tags: N-terminal GST; chain copies: 3; dsDNA, one strand shown
Summary of the method: as §1

SPIC = target: T2, SPIC (Homo sapiens, UniProt Q8N5J4 1-248); conditions: protein: recombinant; tags: N-terminal GST; dsDNA, one strand shown
T2 sequence: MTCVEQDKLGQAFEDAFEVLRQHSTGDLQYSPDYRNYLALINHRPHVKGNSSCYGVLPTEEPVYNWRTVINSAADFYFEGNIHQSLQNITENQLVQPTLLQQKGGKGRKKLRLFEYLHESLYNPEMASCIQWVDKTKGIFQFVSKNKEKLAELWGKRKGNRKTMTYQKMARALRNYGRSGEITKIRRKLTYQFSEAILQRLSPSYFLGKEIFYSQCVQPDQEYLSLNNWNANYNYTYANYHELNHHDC
Summary of the method: as §1

ELF4 = ELF4 (Homo sapiens, UniProt Q99607 1-663); conditions: protein: recombinant; tags: N-terminal GST; dsDNA, one strand shown
Summary of the method: as §1

ELK4 = target: T3, ELK4 (Homo sapiens, UniProt P28324-2 1-405); conditions: protein: recombinant; tags: N-terminal GST; dsDNA, one strand shown
T3 sequence: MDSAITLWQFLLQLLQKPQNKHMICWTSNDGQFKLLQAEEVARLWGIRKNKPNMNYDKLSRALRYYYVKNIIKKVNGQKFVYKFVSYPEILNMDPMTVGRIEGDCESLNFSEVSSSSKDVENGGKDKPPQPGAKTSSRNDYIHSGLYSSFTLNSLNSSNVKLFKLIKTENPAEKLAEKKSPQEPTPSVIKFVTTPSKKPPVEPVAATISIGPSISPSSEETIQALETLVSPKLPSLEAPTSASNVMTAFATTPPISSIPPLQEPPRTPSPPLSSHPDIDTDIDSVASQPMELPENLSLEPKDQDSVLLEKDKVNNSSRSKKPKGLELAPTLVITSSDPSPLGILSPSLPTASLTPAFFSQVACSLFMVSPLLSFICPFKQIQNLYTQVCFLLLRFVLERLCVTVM
Summary of the method: as §1

ETV2 = target: T4, ETV2 (Homo sapiens, UniProt O00321 1-342); conditions: protein: recombinant; tags: N-terminal GST; dsDNA, one strand shown
T4 sequence: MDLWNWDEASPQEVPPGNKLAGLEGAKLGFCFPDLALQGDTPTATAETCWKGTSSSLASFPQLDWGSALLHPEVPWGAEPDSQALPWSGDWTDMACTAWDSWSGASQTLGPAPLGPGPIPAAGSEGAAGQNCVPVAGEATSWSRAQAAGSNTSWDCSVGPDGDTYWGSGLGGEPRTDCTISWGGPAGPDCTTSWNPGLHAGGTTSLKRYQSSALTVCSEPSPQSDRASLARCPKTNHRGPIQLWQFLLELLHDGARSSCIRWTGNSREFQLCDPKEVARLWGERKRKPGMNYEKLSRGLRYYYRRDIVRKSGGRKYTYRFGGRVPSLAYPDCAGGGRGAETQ
Summary of the method: as §1

ELF3 = target: T5, ELF3 (Homo sapiens, UniProt P78545 1-371); conditions: protein: recombinant; tags: N-terminal GST; dsDNA, one strand shown
T5 sequence: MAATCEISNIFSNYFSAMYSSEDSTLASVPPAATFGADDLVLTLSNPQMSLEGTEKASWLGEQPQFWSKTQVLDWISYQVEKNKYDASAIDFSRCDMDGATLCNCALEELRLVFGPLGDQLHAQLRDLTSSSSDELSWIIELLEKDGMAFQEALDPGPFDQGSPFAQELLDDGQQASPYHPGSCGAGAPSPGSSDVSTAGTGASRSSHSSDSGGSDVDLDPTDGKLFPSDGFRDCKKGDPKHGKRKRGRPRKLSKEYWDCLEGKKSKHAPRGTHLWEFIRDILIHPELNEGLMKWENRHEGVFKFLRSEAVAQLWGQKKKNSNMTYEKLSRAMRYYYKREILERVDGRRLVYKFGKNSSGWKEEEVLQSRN
Summary of the method: as §1

CRX = CRX (Homo sapiens, UniProt O43186 1-299); conditions: protein: recombinant; tags: N-terminal GST; dsDNA, one strand shown
Summary of the method: as §1

ETV1 = ETV1 (Homo sapiens, UniProt P50549 1-477); conditions: protein: recombinant; tags: N-terminal GST; dsDNA, one strand shown
Summary of the method: as §1

ERF = target: T6, ERF (Homo sapiens, UniProt P50548 1-548); conditions: protein: recombinant; tags: N-terminal GST; dsDNA, one strand shown
T6 sequence: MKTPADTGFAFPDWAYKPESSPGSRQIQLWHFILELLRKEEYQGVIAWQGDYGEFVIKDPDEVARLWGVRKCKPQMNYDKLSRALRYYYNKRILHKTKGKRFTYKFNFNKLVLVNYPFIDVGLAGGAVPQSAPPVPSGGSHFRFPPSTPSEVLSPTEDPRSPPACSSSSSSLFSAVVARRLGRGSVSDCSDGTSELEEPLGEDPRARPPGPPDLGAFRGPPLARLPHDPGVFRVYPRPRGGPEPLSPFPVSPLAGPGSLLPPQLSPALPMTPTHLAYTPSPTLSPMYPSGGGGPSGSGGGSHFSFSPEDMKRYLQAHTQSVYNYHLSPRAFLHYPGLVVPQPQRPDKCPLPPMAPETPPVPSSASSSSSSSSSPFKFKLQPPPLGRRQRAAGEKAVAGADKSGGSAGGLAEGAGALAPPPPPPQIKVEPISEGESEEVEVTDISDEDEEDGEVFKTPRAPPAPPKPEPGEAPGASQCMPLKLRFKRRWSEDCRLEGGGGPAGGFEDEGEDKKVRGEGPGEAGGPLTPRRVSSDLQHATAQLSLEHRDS
Summary of the method: as §1

ETV3L = target: T7, ETV3L (Homo sapiens, UniProt Q6ZN32 1-361); conditions: protein: recombinant; tags: N-terminal GST; dsDNA, one strand shown
T7 sequence: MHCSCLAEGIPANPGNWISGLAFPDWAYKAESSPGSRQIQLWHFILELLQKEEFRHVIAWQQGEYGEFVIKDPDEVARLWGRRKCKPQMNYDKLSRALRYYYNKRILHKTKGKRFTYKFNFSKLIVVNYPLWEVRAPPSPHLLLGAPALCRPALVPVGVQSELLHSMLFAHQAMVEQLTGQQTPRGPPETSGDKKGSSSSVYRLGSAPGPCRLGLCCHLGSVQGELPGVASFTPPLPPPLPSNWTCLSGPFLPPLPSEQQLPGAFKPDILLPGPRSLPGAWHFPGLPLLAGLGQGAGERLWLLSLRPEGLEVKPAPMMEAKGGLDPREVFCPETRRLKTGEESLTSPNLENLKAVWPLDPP
Summary of the method: as §1

ETS2 = target: T8, ETS2 (Homo sapiens, UniProt P15036 1-469); conditions: protein: recombinant; tags: N-terminal GST; dsDNA, one strand shown
T8 sequence: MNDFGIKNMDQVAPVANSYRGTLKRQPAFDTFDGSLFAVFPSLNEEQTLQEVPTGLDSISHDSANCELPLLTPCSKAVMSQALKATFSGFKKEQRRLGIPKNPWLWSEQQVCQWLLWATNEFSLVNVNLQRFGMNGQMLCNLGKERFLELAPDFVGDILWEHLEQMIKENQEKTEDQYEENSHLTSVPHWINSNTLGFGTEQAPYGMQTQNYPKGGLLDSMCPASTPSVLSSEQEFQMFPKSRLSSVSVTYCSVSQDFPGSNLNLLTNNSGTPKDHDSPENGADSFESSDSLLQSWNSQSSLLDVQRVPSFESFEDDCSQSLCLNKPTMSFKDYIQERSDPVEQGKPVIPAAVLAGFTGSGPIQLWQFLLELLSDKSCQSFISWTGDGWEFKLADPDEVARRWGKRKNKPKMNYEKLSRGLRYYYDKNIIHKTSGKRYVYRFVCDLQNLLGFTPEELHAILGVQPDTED
Summary of the method: as §1

SPDEF = target: T9, SPDEF (Homo sapiens, UniProt O95238 1-335); conditions: protein: recombinant; tags: N-terminal GST; dsDNA, one strand shown
T9 sequence: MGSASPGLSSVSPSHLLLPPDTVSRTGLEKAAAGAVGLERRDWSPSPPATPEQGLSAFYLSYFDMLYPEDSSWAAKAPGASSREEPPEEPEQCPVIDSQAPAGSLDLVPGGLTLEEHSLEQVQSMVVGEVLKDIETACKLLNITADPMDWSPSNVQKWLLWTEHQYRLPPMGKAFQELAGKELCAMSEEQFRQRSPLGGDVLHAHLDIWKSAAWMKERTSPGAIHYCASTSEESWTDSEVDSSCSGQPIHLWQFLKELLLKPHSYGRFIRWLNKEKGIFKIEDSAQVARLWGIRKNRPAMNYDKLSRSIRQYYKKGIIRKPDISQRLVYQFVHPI
Summary of the method: as §1

ETV7 = target: T10, ETV7 (Homo sapiens, UniProt Q9Y603 1-341); conditions: protein: recombinant; tags: N-terminal GST; dsDNA, one strand shown
T10 sequence: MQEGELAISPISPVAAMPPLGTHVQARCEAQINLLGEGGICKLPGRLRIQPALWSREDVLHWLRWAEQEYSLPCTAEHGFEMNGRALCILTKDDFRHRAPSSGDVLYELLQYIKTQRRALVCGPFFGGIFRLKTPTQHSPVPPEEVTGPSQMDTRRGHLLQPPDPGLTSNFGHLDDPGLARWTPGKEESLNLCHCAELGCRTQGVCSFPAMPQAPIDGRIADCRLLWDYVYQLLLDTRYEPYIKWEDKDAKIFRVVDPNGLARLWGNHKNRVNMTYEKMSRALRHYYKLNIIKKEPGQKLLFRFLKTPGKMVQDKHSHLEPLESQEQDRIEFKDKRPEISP
Summary of the method: as §1

ELF5 = target: T11, ELF5 (Homo sapiens, UniProt Q9UKW6-2 1-255); conditions: protein: recombinant; tags: N-terminal GST; dsDNA, one strand shown
T11 sequence: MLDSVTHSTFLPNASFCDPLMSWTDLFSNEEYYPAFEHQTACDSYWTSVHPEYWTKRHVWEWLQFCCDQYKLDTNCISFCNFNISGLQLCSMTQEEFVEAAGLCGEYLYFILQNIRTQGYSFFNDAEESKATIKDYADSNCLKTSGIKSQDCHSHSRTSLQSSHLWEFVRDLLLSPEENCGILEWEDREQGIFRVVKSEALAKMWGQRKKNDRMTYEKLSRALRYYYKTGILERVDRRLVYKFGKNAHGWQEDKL
Summary of the method: as §1

ETV3 = target: T12, ETV3 (Homo sapiens, UniProt P41162-2 1-143); conditions: protein: recombinant; tags: N-terminal GST; dsDNA, one strand shown
T12 sequence: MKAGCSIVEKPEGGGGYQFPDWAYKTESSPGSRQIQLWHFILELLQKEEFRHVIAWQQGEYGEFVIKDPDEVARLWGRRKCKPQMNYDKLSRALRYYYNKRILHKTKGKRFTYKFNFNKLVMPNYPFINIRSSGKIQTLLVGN
Summary of the method: as §1

ETV6 = ETV6 (Homo sapiens, UniProt P41212 1-452); conditions: protein: recombinant; tags: N-terminal GST; dsDNA, one strand shown
Summary of the method: as §1

Chain of ELF4 (Q99607 whole entry): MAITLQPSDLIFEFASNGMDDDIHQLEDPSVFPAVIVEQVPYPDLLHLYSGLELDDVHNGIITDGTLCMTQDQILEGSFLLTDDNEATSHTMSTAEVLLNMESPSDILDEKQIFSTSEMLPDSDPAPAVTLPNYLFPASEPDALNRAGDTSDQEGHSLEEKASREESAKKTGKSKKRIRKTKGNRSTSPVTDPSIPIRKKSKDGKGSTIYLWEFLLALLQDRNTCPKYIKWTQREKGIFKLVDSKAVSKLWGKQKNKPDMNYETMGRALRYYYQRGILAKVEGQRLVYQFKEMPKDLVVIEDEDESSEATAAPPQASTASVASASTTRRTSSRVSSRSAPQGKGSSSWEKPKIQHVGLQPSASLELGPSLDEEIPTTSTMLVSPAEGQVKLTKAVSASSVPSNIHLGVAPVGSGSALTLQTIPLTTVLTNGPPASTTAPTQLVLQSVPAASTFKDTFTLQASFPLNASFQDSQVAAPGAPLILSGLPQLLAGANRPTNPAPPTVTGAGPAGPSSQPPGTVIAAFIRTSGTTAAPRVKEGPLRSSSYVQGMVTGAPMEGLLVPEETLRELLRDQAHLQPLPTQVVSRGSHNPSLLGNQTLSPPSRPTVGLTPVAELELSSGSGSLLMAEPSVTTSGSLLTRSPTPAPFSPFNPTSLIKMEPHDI
Chain of HSF1 (Q00613 whole entry): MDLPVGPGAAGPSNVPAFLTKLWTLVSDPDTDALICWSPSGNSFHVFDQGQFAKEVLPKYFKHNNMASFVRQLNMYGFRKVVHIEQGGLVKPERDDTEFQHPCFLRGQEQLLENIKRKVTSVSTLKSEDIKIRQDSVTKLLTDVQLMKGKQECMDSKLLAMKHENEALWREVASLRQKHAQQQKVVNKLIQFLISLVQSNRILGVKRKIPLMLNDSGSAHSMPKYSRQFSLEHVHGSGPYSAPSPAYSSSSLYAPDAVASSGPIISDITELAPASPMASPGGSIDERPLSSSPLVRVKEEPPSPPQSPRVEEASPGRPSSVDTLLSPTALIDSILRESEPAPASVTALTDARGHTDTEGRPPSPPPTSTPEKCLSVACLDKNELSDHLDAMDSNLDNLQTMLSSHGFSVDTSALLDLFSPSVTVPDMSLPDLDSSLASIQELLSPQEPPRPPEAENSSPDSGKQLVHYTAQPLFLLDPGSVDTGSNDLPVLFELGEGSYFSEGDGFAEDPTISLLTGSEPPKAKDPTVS
Chain of ETV1 (P50549 whole entry): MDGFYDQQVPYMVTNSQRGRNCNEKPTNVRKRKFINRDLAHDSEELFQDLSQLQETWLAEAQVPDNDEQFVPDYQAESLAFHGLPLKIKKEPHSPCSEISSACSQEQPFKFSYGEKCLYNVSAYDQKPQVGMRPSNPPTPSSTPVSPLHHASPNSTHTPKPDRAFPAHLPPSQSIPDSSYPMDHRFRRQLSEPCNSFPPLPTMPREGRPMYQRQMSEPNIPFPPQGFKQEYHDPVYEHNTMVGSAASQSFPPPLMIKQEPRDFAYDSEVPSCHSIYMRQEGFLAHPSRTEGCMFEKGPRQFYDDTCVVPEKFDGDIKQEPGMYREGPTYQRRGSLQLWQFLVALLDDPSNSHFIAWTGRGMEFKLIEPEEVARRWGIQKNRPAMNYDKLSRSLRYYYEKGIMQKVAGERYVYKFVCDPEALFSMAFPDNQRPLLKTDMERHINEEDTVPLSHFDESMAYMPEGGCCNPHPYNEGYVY
Chain of CRX (O43186 whole entry): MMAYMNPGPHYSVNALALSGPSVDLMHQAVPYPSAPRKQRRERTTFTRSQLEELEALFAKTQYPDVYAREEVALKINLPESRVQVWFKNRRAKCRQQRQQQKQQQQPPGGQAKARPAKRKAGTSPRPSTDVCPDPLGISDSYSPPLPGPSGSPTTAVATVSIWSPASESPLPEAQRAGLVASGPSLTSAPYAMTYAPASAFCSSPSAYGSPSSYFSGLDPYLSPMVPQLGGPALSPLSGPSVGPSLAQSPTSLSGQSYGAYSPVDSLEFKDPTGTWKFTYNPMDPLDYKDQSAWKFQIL
Chain of ETV6 (P41212 whole entry): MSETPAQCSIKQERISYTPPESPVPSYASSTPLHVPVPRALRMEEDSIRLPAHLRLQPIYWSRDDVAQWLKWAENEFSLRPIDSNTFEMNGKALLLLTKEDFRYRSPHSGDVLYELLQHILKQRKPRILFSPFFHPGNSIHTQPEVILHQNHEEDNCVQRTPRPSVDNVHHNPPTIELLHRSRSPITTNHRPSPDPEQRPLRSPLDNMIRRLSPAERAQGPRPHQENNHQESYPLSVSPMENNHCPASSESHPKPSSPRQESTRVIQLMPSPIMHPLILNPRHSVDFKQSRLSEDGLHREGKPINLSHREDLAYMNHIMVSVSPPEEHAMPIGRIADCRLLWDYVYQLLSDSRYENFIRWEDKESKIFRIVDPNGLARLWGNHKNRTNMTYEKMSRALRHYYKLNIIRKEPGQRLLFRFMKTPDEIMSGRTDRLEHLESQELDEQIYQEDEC
Chain of ETV5 (P41161 whole entry): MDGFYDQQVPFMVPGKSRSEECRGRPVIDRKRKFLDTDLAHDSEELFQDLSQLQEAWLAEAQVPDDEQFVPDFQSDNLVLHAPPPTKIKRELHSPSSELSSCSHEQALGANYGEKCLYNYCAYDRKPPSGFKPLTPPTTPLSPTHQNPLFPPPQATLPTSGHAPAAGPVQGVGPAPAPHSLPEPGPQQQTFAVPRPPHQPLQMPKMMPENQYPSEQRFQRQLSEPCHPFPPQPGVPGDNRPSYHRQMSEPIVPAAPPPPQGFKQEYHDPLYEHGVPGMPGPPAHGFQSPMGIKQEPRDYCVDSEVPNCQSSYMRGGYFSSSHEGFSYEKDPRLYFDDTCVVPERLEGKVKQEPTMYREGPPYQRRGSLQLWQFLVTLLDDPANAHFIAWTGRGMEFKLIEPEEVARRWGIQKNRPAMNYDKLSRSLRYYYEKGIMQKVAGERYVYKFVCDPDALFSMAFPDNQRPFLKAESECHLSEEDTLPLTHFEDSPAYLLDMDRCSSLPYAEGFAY

Q: Which results are given for TCTTCT?
A: binding signal (FEV): 1.16 fold enrichment (6-mer frequency, TF over GST control); binding signal (ETV5): 1.14 fold enrichment (6-mer frequency, TF over GST control); binding signal (HSF1): 2.17 fold enrichment (6-mer frequency, TF over GST control); binding signal (SPIC): 1.31 fold enrichment (6-mer frequency, TF over GST control); binding signal (ELF4): 1.16 fold enrichment (6-mer frequency, TF over GST control); binding signal (ELK4): 1.26 fold enrichment (6-mer frequency, TF over GST control); binding signal (ETV2): 1.22 fold enrichment (6-mer frequency, TF over GST control); binding signal (ELF3): 1.31 fold enrichment (6-mer frequency, TF over GST control); binding signal (CRX): 1.59 fold enrichment (6-mer frequency, TF over GST control); binding signal (ETV1): 1.25 fold enrichment (6-mer frequency, TF over GST control); binding signal (ERF): 1.24 fold enrichment (6-mer frequency, TF over GST control); binding signal (ETV3L): 1.29 fold enrichment (6-mer frequency, TF over GST control); binding signal (ETS2): 1.23 fold enrichment (6-mer frequency, TF over GST control); binding signal (SPDEF): 1.16 fold enrichment (6-mer frequency, TF over GST control); binding signal (ETV7): 1.06 fold enrichment (6-mer frequency, TF over GST control); binding signal (ELF5): 1.19 fold enrichment (6-mer frequency, TF over GST control); binding signal (ETV3): 1.25 fold enrichment (6-mer frequency, TF over GST control); binding signal (ETV6): 1.29 fold enrichment (6-mer frequency, TF over GST control)

Source: publication PMC7862700, “An all-to-all approach to the identification of sequence-specific readers for epigenetic DNA modifications on cytosine”
